Values joined by “and” are separate entries in the source; they are usually repeats but may differ in a detail not shown here. Equal entries are not always repeated. Active and inactive are the calls of the source. Unless noted, no stated cut-off is given here; in the data, active means inhibition above about 80%; inactive means the rest.
Columns and labels:
[1] = target: NAD(+) hydrolase SARM1 (Homo sapiens) (UniProt Q6SZW1); assay: blocking NAD cleavage by SARM1 SAM-TIR – cell lysate, NAD-Glo luminescence (AID 1508614;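 active means compound whose remaining NAD level is above about 45 nM, limit read from the data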); conditions: SAM-TIR HEK293T lysate NADase, at 1 µM, stronger effect = higher value
[2] = target: Mitogen-activated protein kinase 7 (Homo sapiens) (UniProt Q13164); assay: Gal4-ERK5 driven luciferase induction – cell-based, HTS, primary screen (AID 1508626;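 active means luciferase signal above three times the same-plate solvent-only control wells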;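 further: luciferase driven by Gal4-ERK5 fusion binding five Gal4 sites before minimal TATA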); conditions: HeLa Gal4-ERK5 transactivation, 18 h, at 5 µM, stronger effect = higher value
[3] = galactose survival enhancers in mitochondrial complex I cybrids – cell-based, galactose medium, ATP luminescence, primary screen (AID 1645843;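 active means z-score of at least 1.8 in each of two replicates, scored against plate mean and spread of sample wells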;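 further: positive z means more ATP and so rescue of galactose-driven cybrid death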); conditions: complex I mutant cybrid cells, 72 h, stronger effect = higher value
[4] = growth inhibition, single agent or in combination, cell-based, chromothripsis tumors, cisplatin or BGB combos (AID 1671449); conditions: LFS_MB_P medulloblastoma cells;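 further: cells exposed for 96 hours; 0% = vehicle DMSO and 100% = killing by high DMSO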
[5] = growth inhibition, single agent and combos, cell-based, chromothripsis tumors, cisplatin or BGB combos (AID 1671450); conditions: HDN33 neuroblastoma cells, stronger effect = higher value;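 further: cells exposed to compound for four days; 0% = vehicle DMSO and 100% = cell killing by high DMSO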
[6] = growth inhibition, single agents and combos, ICB984, cell-based, cisplatin or BGB combos, synergistic combos for chromothripsis tumors (AID 1671451; call rule not given here;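 further: cells exposed for 96 hours before readout; 0% = vehicle DMSO and 100% = killing by high DMSO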); conditions: ICB984 medulloblastoma cells, drug combinations, stronger effect = higher value
[7] = growth inhibition, single agents and combos, LFS_MB_1R, cell-based, cisplatin or BGB combos, synergistic combos for chromothripsis tumors (AID 1671452); conditions: LFS_MB_1R medulloblastoma cells, stronger effect = higher value;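 further: cells exposed for 96 hours before readout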
[8] = growth inhibition, single agents and combos, HTB85, cell-based, BGB or cisplatin IC20 combos, synergistic combos for chromothripsis tumors (AID 1671453); conditions: HTB85 osteosarcoma cells, drug combinations, stronger effect = higher value;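 further: cells exposed for 96 hours before readout; 0% = vehicle DMSO and 100% = high DMSO killing control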
[9] = growth inhibition, single agents and combos, CRL2098, cell-based, BGB or cisplatin IC20 combos, synergistic combos for chromothripsis tumors (AID 1671454); conditions: CRL2098 osteosarcoma cells, drug combinations, stronger effect = higher value;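 further: cells exposed for 96 h before readout; 0% = vehicle DMSO and 100% = killing by high DMSO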
[10] = growth inhibition, single agents and combos, HD-MB03, cell-based, BGB or cisplatin IC20 combos, synergistic combos for chromothripsis tumors (AID 1671455; in the data active means inhibition above about 83%;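 further: 0% = vehicle DMSO and 100% = high DMSO as cytotoxic control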); conditions: HD-MB03 medulloblastoma cells, stronger effect = higher value
[11] = growth inhibition, single agents and combos, UWB1.289, cell-based, BGB or cisplatin combos, synergistic combos for chromothripsis tumors (AID 1671456); conditions: UWB1.289 ovarian carcinoma cells, stronger effect = higher value;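 further: cells exposed to compound for four days; 0% = vehicle DMSO and 100% = killing by high DMSO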
[12] = growth inhibition, single agents and combos, LFS_MB_2R, cell-based, cisplatin combos, synergistic combos for chromothripsis tumors (AID 1671457); conditions: LFS_MB_2R medulloblastoma cells, stronger effect = higher value;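 further: cells exposed to compound for four days before readout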
[13] = growth inhibition, MDA-MB-436, cell-based, BGB or cisplatin combos, synergistic combos for chromothripsis tumors (AID 1671458; call rule not given here;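 further: cells exposed for 96 hours; 0% = vehicle DMSO and 100% = killing by high DMSO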); conditions: MDA-MB-436 breast carcinoma growth inhibition, drug combinations, stronger effect = higher value
[14] = UWB1.289_BRCA1 ovarian cancer growth, cell-based, BGB or cisplatin combinations (AID 1671459); conditions: UWB1.289 BRCA1 ovarian carcinoma, drug combinations, stronger effect = higher value
[15] = drug combination toxicity in non-malignant astrocytes – cell-based, BGB or cisplatin IC20 combos, cytotoxicity control for chromothriptic childhood tumor combination screen (AID 1671460); conditions: Human astrocytes, viability inhibition, drug combinations, at 0.5 µM, stronger effect = higher value;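 further: cells exposed to compounds for 96 hours before viability readout; 0% = vehicle and 100% = killing control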
[16] = BT084 cell growth, single and combined drugs, ICGC_MB145, cisplatin and BGB IC40 combos (AID 1671461); conditions: BT084 medulloblastoma cells, drug combinations, stronger effect = higher value;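 further: cells exposed to drugs for 96 hours; 0% = vehicle DMSO and 100% = high DMSO full killing control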
[17] = RCMB18 cell growth, single agent and combined, cisplatin and BGB IC40 combos (AID 1671462); conditions: RCMB18 medulloblastoma cells, stronger effect = higher value;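 further: cells exposed to compound for four days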
[18] = CRL1545 cell growth, single agent and combined, cisplatin and BGB IC20 combos (AID 1671464); conditions: CRL1545 osteosarcoma cells, stronger effect = higher value;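 further: cells exposed to compound for 96 hours before readout; 0% = vehicle DMSO and 100% = high DMSO killing control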
F380Y = assay: BK channel mutant inhibitors and activators – cell-based, U2OS BacMam, thallium flux, beta subunits, selectivity assay, profiling panel (AID 1259406;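 active means thallium flux through the channel raised or lowered by more than 3 SD from vehicle-only wells, actives on both sides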;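 further: initial slope of Thallos dye fluorescence rise after thallium is added; log ratio against the mean of 0.3% DMSO vehicle wells on the same plate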); conditions: U2OS BacMam BK variants, at 30 µM
F380Y/beta1 = assay: as above; conditions: U2OS BacMam BK variants, at 30 µM
[19] = measured here: combination with BGB IC40, at 0.05 µM
[20] = measured here: with BGB IC20 combination, at 0.5 µM
[21] = measured here: with cisplatin IC20 combination, at 0.5 µM
[22] = measured here: combination with cisplatin, at 0.5 µM
[23] = measured here: combination with cisplatin, at 5 µM

Chain of NAD(+) hydrolase SARM1 (Homo sapiens) (Q6SZW1 whole entry, looked up, the tested form may be a part): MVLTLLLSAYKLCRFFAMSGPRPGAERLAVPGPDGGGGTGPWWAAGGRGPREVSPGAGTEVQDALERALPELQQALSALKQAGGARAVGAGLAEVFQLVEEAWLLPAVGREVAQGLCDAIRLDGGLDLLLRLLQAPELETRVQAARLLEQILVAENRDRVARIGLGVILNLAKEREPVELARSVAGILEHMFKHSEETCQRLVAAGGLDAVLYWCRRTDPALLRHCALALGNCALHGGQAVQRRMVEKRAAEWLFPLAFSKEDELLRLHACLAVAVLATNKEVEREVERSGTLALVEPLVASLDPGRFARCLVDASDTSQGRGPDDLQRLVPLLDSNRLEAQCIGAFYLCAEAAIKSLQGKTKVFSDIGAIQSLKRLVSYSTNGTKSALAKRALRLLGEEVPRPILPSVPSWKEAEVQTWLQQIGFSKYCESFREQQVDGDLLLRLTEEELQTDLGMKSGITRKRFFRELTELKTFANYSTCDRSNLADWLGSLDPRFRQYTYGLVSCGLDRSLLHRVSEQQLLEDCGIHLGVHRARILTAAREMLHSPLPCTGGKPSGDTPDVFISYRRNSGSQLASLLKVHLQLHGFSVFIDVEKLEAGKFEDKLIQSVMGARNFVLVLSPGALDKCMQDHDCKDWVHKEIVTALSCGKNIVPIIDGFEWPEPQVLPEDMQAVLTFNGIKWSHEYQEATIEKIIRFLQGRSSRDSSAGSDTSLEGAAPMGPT
Chain of Mitogen-activated protein kinase 7 (Homo sapiens) (Q13164 whole entry, looked up, the tested form may be a part): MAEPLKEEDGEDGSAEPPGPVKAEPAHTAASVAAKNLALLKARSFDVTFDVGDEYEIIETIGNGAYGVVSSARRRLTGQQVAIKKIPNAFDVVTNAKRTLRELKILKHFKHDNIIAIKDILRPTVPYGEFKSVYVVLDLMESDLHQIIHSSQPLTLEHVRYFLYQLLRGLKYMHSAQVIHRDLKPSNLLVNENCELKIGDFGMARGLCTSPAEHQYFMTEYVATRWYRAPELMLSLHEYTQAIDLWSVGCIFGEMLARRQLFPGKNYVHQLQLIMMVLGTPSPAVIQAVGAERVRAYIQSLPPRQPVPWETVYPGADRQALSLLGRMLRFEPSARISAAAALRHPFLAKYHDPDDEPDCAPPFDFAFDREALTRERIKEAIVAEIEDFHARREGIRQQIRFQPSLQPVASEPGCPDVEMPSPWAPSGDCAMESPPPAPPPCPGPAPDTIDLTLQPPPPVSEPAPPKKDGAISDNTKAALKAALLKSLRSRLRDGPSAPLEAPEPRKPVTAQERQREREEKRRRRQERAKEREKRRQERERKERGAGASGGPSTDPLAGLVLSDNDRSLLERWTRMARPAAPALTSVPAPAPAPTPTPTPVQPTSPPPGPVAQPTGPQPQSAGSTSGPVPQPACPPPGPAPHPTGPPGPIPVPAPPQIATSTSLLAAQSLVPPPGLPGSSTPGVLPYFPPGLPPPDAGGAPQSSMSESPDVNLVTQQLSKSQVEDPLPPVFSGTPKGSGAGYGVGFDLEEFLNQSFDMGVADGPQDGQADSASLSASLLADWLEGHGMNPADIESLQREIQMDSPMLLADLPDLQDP

For `CC(N)C12CC3CC(CC(C3)C1)C2` (stereo not drawn), the remaining NAD [1] was 10 nM (inactive), the luciferase signal [2] was 48 AU (inactive) and the z-score [3] was 1.03 (inactive) and -0.17 (inactive) and -0.24 (inactive). The inhibition ([4]; at 0.5 µM, stronger effect = higher value) was 6% (inactive), the inhibition ([4]; measured here: combination with BGB IC20, at 0.005 µM) was -16.1% and the inhibition ([4]; measured here: combination with BGB IC40, at 0.005 µM) was -38.1%. For the same molecule, the inhibition [4, 19] was -30.6%, the inhibition ([4]; measured here: combination with cisplatin, at 0.5 µM, stronger effect = higher value) was 9.24% and the inhibition ([4]; measured here: combination with cisplatin, at 5 µM, stronger effect = higher value) was -22.9%. The inhibition ([5]; BGB combo, at 5 µM) was -28.3%, the inhibition ([5]; at 0.5 µM) was -32.5% (inactive) and the inhibition ([5]; cisplatin combo, at 5 µM) was -20.2%. The inhibition [5, 20] was -33.5%, the inhibition [5, 21] was -23.6% and the inhibition ([5]; single agent, at 5 µM) was -36.9%. It also gave an inhibition ([6]; BGB IC20 combo, at 0.005 µM) of -4.5%, an inhibition ([6]; BGB IC40 combo, at 0.005 µM) of -19.4% and an inhibition ([6]; BGB IC40 combo, at 0.05 µM) of -14.2%. The inhibition ([6]; at 0.5 µM) was -43.5% (inactive), the inhibition ([6]; cisplatin combo, at 0.05 µM) was -17.4% and the inhibition ([6]; cisplatin combo, at 0.5 µM) was -54.1%. The inhibition ([6]; cisplatin combo, at 5 µM) was -42.4%, the inhibition ([6]; measured here: 5 uM single agent, at 5 µM) was 12.3% and the inhibition ([7]; at 0.5 µM) was -32.9% (inactive). It also gave an inhibition [7, 19] of -22.2%, an inhibition [7, 22] of -47.8% and an inhibition [7, 23] of -25.5%. The inhibition ([8]; at 0.5 µM) was -15.6% (inactive), the inhibition ([8]; measured here: with BGB IC20, at 0.5 µM) was -39.8% and the inhibition ([8]; measured here: with BGB IC20, at 5 µM) was -20.6%. It also gave an inhibition ([8]; measured here: with cisplatin IC20, at 0.5 µM) of -6.13%, an inhibition ([8]; measured here: with cisplatin IC20, at 5 µM) of -66.2% and an inhibition ([8]; single agent, at 5 µM) of -17.9%. The inhibition ([9]; at 0.5 µM) was -53.4% (inactive), the inhibition ([9]; measured here: combination with BGB at IC20, at 0.5 µM) was -8.22% and the inhibition ([9]; measured here: combination with cisplatin at IC20, at 0.5 µM) was -77.6%. The inhibition ([10]; at 0.5 µM) was -18.7% (inactive), the inhibition ([10]; measured here: combo with BGB at IC20, at 0.5 µM) was -21.4% and the inhibition ([10]; measured here: combo with cisplatin at IC20, at 0.5 µM) was -22.1%. For the same molecule, the inhibition ([11]; at 0.5 µM) was -6.71% (inactive), the inhibition ([11]; measured here: inhibition with BGB combination, at 0.05 µM) was -27.7% and the inhibition ([11]; measured here: inhibition with cisplatin combination, at 0.05 µM) was -16.3%. For the same molecule, the inhibition ([12]; at 0.5 µM) was -18.8% (inactive), the inhibition [12, 22] was -16.8% and the inhibition [12, 23] was -59.2%. The inhibition ([13]; at 0.5 µM) was -35.4% (inactive), the inhibition ([13]; measured here: BGB combination, at 0.5 µM) was -21.6% and the inhibition ([13]; measured here: BGB combination, at 5 µM) was -29.1%. The inhibition ([13]; measured here: cisplatin combination, at 0.5 µM) was -60.5%, the inhibition ([13]; measured here: cisplatin combination, at 5 µM) was -34.4% and the inhibition ([14]; BGB combination, concentration series, at 5 µM) was -31.1%. For the same molecule, the inhibition ([14]; at 0.5 µM) was -16.9% (inactive), the inhibition ([14]; cisplatin combination, concentration series, at 5 µM) was 2.74% and the inhibition [15] was -10.5% (inactive). The inhibition ([15]; measured here: combo with BGB IC20) was -8.28%, the inhibition ([15]; measured here: combo with cisplatin IC20) was -5.35% and the inhibition ([16]; at 0.5 µM) was -35.2% (inactive). The inhibition ([16]; cisplatin combination, at 0.5 µM) was -18.2%, the inhibition ([16]; cisplatin combination, at 5 µM) was -3.55% and the inhibition ([16]; measured here: BGB IC40 combination 0.05 uM, at 0.05 µM) was 9.42%. The inhibition ([16]; single agent, at 5 µM) was -34.6%, the inhibition ([17]; at 0.5 µM) was -21.2% (inactive) and the inhibition ([17]; cisplatin combo, at 5 µM) was -32.4%. For the same molecule, the inhibition ([17]; measured here: BGB IC40 combination, at 0.05 µM) was -22.9%, the inhibition [17, 22] was -18.2% and the inhibition ([17]; single agent, at 5 µM) was -26.9%. For the same molecule, the inhibition ([18]; at 0.5 µM) was -36.2% (inactive), the inhibition [18, 20] was -19.2% and the inhibition [18, 21] was -48%. The inhibition ([18]; single agent, at 0.05 µM) was -83.2%, the inhibition ([18]; single agent, at 5 µM) was 0.3% and the log fold change Tl+ flux (F380Y) was 0.00103 (inactive). The log fold change Tl+ flux (F380Y/beta1) was 0.0203 (inactive).

Source: PubChem BioAssay
